Bioassay records (PubChem BioAssay)
Hits are enriched below; roughly 0.59% of the tested compounds scored in any of these assays.
E coli RNAP = Escherichia coli RNA polymerase inhibition; inhibition, %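 (tested at 10 µM)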; P0A8V2; 0.2% of 62,000 active; AID 559; E. coli RNA polymerase, fluorescence transcription assay; in the data active = inhibition above about 20%;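 note: 0% = enzyme without compound and 100% = no enzyme blank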
FXIa inh mix = inhibitors of human coagulation factor XIa, pooled mixtures; P03951; purified FXIa, fluorogenic substrate; inhibition, % at 5 µM; 0.19% of 62,000 active; AID 680;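 note: each value is inhibition by a whole ten-compound pool holding the compound; 0% = enzyme with no mixture and 100% = wells lacking enzyme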
FXIIa mix inh = factor XIIa (human) inhibition, mixture screen; P00748; purified FXIIa, fluorogenic substrate, pooled mixtures; inhibition, % at 5 µM; 0.2% of 62,000 active; AID 684;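 note: 0% = enzyme without compound and 100% = no enzyme blank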
Smad3 inh = Smad3 (human) transcription factor binding inhibition; TR-FRET Smad3/Dy647-FoxH1 peptide binding, europium anti-His; inhibition, % at 25 µM; 0.29% of 88,000 active; P84022; AID 630;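 active = compounds that reduce the energy-transfer binding signal between the protein and its labelled peptide by more than half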;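 note: 0% = Smad3 plus labelled peptide maximal FRET and 100% = peptide-only background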
Target sequence (P84022 whole entry, looked up): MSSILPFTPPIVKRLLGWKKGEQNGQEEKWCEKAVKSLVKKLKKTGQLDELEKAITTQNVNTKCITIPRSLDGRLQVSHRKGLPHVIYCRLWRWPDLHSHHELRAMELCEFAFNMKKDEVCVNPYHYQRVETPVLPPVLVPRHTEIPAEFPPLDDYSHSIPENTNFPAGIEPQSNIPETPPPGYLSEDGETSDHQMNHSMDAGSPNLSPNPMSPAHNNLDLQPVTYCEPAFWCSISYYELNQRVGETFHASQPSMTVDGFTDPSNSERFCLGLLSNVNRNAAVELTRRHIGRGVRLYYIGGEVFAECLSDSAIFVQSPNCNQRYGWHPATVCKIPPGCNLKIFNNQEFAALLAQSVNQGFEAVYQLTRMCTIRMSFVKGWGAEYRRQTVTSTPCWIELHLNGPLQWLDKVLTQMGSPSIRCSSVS
* marks the source's active call; other numbers are inactive results; . = not tested or not shown; [ ] = remark or other dose. Cut-off read from the data, not from the text of the source, unless noted: active = inhibition above about 20% (passing the limit was not always enough); inactive = the rest.

SMILES	E coli RNAP	FXIa inh mix	FXIIa mix inh	Smad3 inh
N#CS.N=C=S.N=C=S.[Cu].[NH2-].[NH2-].[NH2-].[NH2-].c1ccc2ncccc2c1	.	.	.	63*
O=S(=O)(Nc1nccs1)c1ccc([As](=O)(O)O)cc1	.	.	.	102*
CCN(CC)P(=O)(NC(=O)C(Cl)(Cl)Cl)N(CC)CC.[Cl-].[Cl-].[Cl-].[Nd+3]	.	.	.	67*[fluorescence artefact?]
CO[C@H]1[C@H](O)[C@@H](O[C@@H]2[C@@H](Oc3cccc4c(O)c5c(=O)oc6ccc(C)c7c(=O)oc(c34)c5c67)O[C@@H](C)[C@H](O)[C@H]2O)O[C@@H](C)[C@@H]1O	.	.	.	-3
CC(C)[C@]1(O)[C@@H](OC(=O)c2ccc[nH]2)[C@@]2(O)[C@@]3(C)C[C@]4(O)O[C@@]5([C@H](O)[C@@H](C)CC[C@@]35O)[C@@]2(O)[C@@]41C	.	.	.	0
C[n+]1c(/C=C/c2ccc(O)c3ncccc23)[se]c2ccccc21	.	.	.	50
C[C@@]12CN(CC[N+](C)(C)C)C[C@]1(C)[C@H]1CC[C@@H]2O1	.	.	.	28
Nc1nc(SC2CCC([N+](=O)[O-])C3NONC23)c2[nH]cnc2n1 (centres undefined)	.	.	.	24
C[C@@H]1[C@H]2C=C[C@@H]1[C@H](c1c3ccc(=O)c(O)c-3oc3c(O)c(O)ccc13)[C@@H]2C(=O)O	.	.	.	102*
COC(=O)[C@@H]1[C@@H](C(=O)OC)C2(c3ccccc3-c3ccccc32)N(c2ccc(Cl)cc2)N1C#N	.	.	.	1
CC(=O)O[C@H]1CC[C@H]2[C@H]3CCC4=C[C@@H](C5SCCS5)[C@H](OC(C)=O)C[C@]4(C)[C@@H]3CC[C@]12C	.	.	.	98*
CCCCn1c(O)c(C(CC)=NCCCN(C)C)c(=O)[nH]c1=O	21*	-3	-13	-5
COc1cc2c3cc1Oc1c(O)c(OC)cc4c1[C@@H](Cc1ccc(cc1)Oc1cc(ccc1O)C[C@@H]3N(C)CC2)N(C)CC4	.	.	.	59*
CCC(C)NC(=O)c1c(N)n(CCCOC)c2nc3ccccc3nc12 (centres undefined)	-3	-6	1	52*
Cn1c(=O)c2[nH]cnc2n(C)c1=O.[CH2-][C@H](Cc1cccc2cc(C(=O)O)c(=O)oc12)OC.[Hg].[OH-]	.	.	.	68*
C[C@@]12CC[C@@H]3[C@H](CCC4=CC(=O)CC[C@H]43)[C@H]1CC[C@H]2OC1(O)C(=O)c2ccccc2C1=O	.	.	.	54*
COCCCn1c(N)c(C(=O)OC(C)COC)c2nc3ccccc3nc21 (centres undefined)	-13	-9	2	1
O=C(NC1(C(F)(F)F)Oc2ccccc2O1)N1CCC2(CC1)OCCO2	.	.	.	-1
CC12CCC(=O)C=C1CCC1C2CCC2(C)C(O)CCC12 (centres undefined)	-11	2	17	-5
COC(=O)C[C@]1(C(=O)OC)CN(C#N)N(c2ccc(Cl)cc2)C12c1ccccc1-c1ccccc12	.	.	.	72*[fluorescence artefact?]
COC(=O)[C@@H]1C(=O)[C@H](C(=O)OC)[C@@H]2CC[C@H]1N2C	.	.	.	-3
O=C(NC1(C(F)(F)F)Oc2ccc(Cl)cc2O1)N1CCC2(CC1)OCCO2 (centres undefined)	22*	-23	-13	1
Cc1c([C@@H](C)[C@H]2NC[C@H](C)C[C@@H]2O)ccc2c1C[C@@H]1[C@@H]2CC=C2C[C@@H](O)CC[C@@]21C	.	.	.	1
CC1=NN(c2ccccc2)C(=O)[C@H]1N=Nc1ccc([As](=O)(O)O)c(O)c1	.	.	.	2
C[C@]12Cc3cnc(-c4ccccc4)nc3C[C@@H]1CC[C@H]1[C@H]2CC[C@@]2(C)[C@H]1CC[C@]2(C)O	.	.	.	-2
O=C(O)C[C@@H]1NCc2cc3ccccc3nc21	.	.	.	51*
